# Assay results as given in PubChem BioAssay (NCATS).
# Inconclusive results are not listed. Calls of active or inactive are those of the source. Unless noted, calls follow the shape of the dose curve; as a rule, active = well fitted inhibition curve with a large enough effect; inconclusive = small, poorly fitted or top-dose-only effect; inactive = no such curve, though single readings can be large or run the other way.
# Experiment: Primary qHTS for small molecule stabilizers of the endoplasmic reticulum resident proteome: Secreted ER Calcium Modulated Protein (SERCaMP) assay (AID 1508630); as to activity change, negative = inhibition: % is scaled to controls: 0 for no effect and ±100 for the full control effect
# Conditions: SH-SY5Y GLuc-SERCaMP (Gaussia luciferase released on ER calcium loss) secretion, thapsigargin, luminescence; series mostly up to 38.4 µM; activity change, negative = inhibition: at the top concentration
# How it was run: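 The SH-SY5Y reporter protocol was run at 3 concentrations up to 38.3 uM (primary) or 11 concentrations (follow-up): 16 h compound, 100 nM thapsigargin for 4 h, then extracellular luciferase luminescence.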
# Potency is read from the fitted curve at half-maximal effect.
SMILES,"activity change, negative = inhibition",Potency
CC(=O)SCC[N+](C)(C)C,-20.7% (inactive),
O=c1[nH]c2cc(C(F)(F)F)ccc2n1-c1cc(C(F)(F)F)ccc1O,,inactive
COc1ccc(NC(=O)/C=C/c2ccc(Cl)cc2)cc1,1.63% (inactive),
O=C1C(SCCO)=C(SCCO)C(=O)c2ccccc21,,25.1 µM (active)
Nc1nc(SCc2ccc([N+](=O)[O-])cc2)c2ncn([C@@H]3O[C@H](CO)[C@@H](O)[C@H]3O)c2n1,,inactive
CC(C)(C)c1ccc(S(=O)(=O)/C=C/C#N)cc1,148% (inactive),
O=C1NC(=O)/C(=C/c2ccc(-c3ccc(F)cc3O)o2)S1,-18.4% (inactive),
Oc1ccc(C2CNCc3sccc32)cc1O (centres undefined),-21.7% (inactive),
CN=c1nc(-c2ccccc2)n(-c2ccccc2)s1,102% (inactive),
COc1cc(SC)ccc1C(=O)N1CCC(Cc2ccccc2)CC1,,inactive
OC[C@H]1O[C@@H](n2cnc3c(NC4CCCC4)ncnc32)[C@H](O)[C@@H]1O,,inactive
Clc1ccc(N2CCN(Cc3c[nH]c4ncccc34)CC2)cc1,,inactive
CC1(C)CCC=[N+]1[O-],-4.91% (inactive),
O=C(O)c1cc([N+](=O)[O-])ccc1NCCCc1ccccc1,,inactive
CN1CCc2cc(NC(=O)Nc3cccnc3)ccc21,4.04% (inactive),
O=C1NC(=O)c2c1c(-c1ccccc1)cc1[nH]c3ccc(O)cc3c21,-0.431% (inactive),
O=[N+]([O-])c1ccc(CSc2ncnc3c2ncn3[C@@H]2O[C@H](CO)[C@@H](O)[C@H]2O)cc1,-24.8% (inactive),
CCCCCCCCCCCCCCCC(=O)OC(CC(=O)O)C[N+](C)(C)C (centres undefined),,inactive
N[C@H](CCCP(=O)(O)O)C(=O)O,-15.2% (inactive),

# Experiment: A High-Content qHTS Against Drug Library for the Identification of Small Molecules that Inhibit DYT1 Early Onset Primary Dystonia-Associated Cell Pathology (AID 1645839; calls by dose curve)
# Conditions: HEK293 Flp-In EGFP-delE TorsinA, punctate imaging, 48 h; series mostly up to 46.1 µM; % pathology change, negative = correction: at the top concentration
# How it was run: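 Induced EGFP-delE TorsinA cells are imaged after 48 h of compound treatment. Punctate fusion-protein distribution gives the %pathology value, while nuclei counts flag toxicity. Wild-type EGFP-hTOR1A cells define the normal pattern.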
SMILES,"% pathology change, negative = correction",Potency
CC(=O)c1ccc(OCC(=O)N2CCCCC2)cc1,-24% (inactive),
CCCCCCCCCCCCCCCCCC(=O)O,14.1% (inactive),
Cc1ccc(C(=O)c2ccc(CC(=O)O)n2C)cc1,4.65% (inactive),
O=C(O)/C=C\C(=O)O,17% (inactive),
[O-][n+]1ccccc1SSc1cccc[n+]1[O-],,3.16 µM (active)
N=C(N)N,0.92% (inactive),
Nc1c(CC(=O)O)cccc1C(=O)c1ccc(Br)cc1,-8.89% (inactive),
Nc1ccc(O)c([N+](=O)[O-])c1,-22.8% [at 91.7 µM] (inactive),
CCOC(=O)c1ccccc1O,2.67% (inactive),
C=CCCCCCCCCC(=O)O,-27.1% (inactive),
CC(C(=O)O)c1ccc2c(c1)[nH]c1ccc(Cl)cc12 (centres undefined),0.338% (inactive),
CC1(C)S[C@@H]2[C@H](NC(=O)[C@H](N)c3ccccc3)C(=O)N2[C@H]1C(=O)O,6.54% (inactive),
CO[C@@]1(NC(=O)Cc2cccs2)C(=O)N2C(C(=O)O)=C(COC(N)=O)CS[C@@H]21,12.2% (inactive),
O=Cc1ccc(O)c(O)c1O,-21.7% (inactive),
CCCCCCCCCCCC(=O)[O][Sn]([CH2]CCC)([CH2]CCC)[O]C(=O)CCCCCCCCCCC,-5.82% (inactive),
Nc1nc2ccc([N+](=O)[O-])cc2s1,13% [at 91.7 µM] (inactive),
Nc1ccc(C(=O)O)c(O)c1,-5.64% (inactive),
CC(=O)SCC(CC(=O)c1ccc(C)cc1)C(=O)O (centres undefined),0.115% (inactive),
O=C(O)c1cc(O)c(O)c(O)c1,-29% (inactive),
CC(C(=O)O)c1ccc(C(=O)c2ccccc2)s1 (centres undefined),-27.1% (inactive),
